Source: publication PMC5540273 (PLoS ONE, 2017)

Legend:
Conditions in all cases: concentration: 1 μM, replicates: in singlicate; n = 1
[1] = tested on: CAMK1
[2] = tested on: CAMK2A
[3] = tested on: CAMK2B
[4] = tested on: CAMK2D
[5] = tested on: CAMK2G
[6] = tested on: CAMK4
[7] = tested on: CAMKK1
[8] = tested on: CAMKK2
[9] = tested on: CASK
[10] = tested on: T1, CDC2L1
T1 construct: gene CDK11B
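Further: KINOMEscan kinase panel screen.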

| Compound | %Inh [1] | %Inh [2] | %Inh [3] | %Inh [4] | %Inh [5] | %Inh [6] | %Inh [7] | %Inh [8] | %Inh [9] | %Inh [10] |
| --- | --- | --- | --- | --- | --- | --- | --- | --- | --- | --- |
| Cc1ccccc1CC(=O)N1CCc2cc(-c3cn(C)c4ncnc(N)c34)ccc21 [GSK2603346] | 16% | 0% | 0% | 0% | 5% | 5% | 0% | 0% | 0% | 0% |
| CN(C)c1ncnc2nc[nH]c12 [SKF-31736] | 0% | 12% | 0% | 29% | 29% | 0% | 15% | 25% | 41% | 0% |
| Cn1cc(-c2cnc(N)c3c(-c4ccc5c(c4)CCN5C(=O)Cc4ccccc4)csc23)cn1 [GSK2593074] | 0% | 29% | 12% | 0% | 13% | 0% | 11% | 19% | 23% | 4% |
| CN(c1ccc(NC(=O)N2CCN(CCCN3CCOCC3)CC2)cc1)c1ccnc(Nc2ccc(CS(C)(=O)=O)cc2)n1.Cl [GW830899] | 0% | 0% | 0% | 1% | 0% | 0% | 19% | 0% | 0% | 2% |
| Nc1ncc(-c2ccc3nccc(-c4ccncc4)c3c2)cc1S(=O)(=O)N1CCCCC1 [GSK1693850] | 18% | 4% | 0% | 0% | 14% | 0% | 24% | 33% | 24% | 0% |
| CCOc1nccc(-c2c(-c3ccc(F)cc3)ncn2C2CCNCC2)n1 [SB-249175] | 0% | 0% | 0% | 0% | 0% | 11% | 1% | 15% | 0% | 3% |
| CN(C)CCNS(=O)(=O)c1ccc(-c2ccnc3[nH]ccc23)cc1 [GSK977620] | 50% | 0% | 0% | 0% | 5% | 57% | 0% | 0% | 3% | 0% |
| Cc1ccc(O)cc1Nc1ccnc2cc(-c3ccc(CN4CCCCC4)o3)ccc12 [GW557777] | 4% | 0% | 13% | 10% | 8% | 0% | 10% | 9% | 2% | 20% |
| CN(C)CCOc1ccc(-c2cc(-c3ccc(Cl)c(O)c3)c(-c3ccncc3)[nH]2)cc1.Cl.Cl [SB-684387] | 24% | 0% | 0% | 13% | 19% | 0% | 25% | 21% | 17% | 0% |
| Nc1ncc(-c2cn[nH]c2)c2scc(-c3ccc4c(c3)CCN4C(=O)Cc3ccccc3)c12 [GSK2593067] | 33% | 0% | 0% | 0% | 18% | 0% | 56% | 8% | 13% | 0% |
| CN(c1ccc(F)c(NC(=O)c2cccc(OC(C)(C)C#N)c2Cl)c1)c1ccc2nc(NC(=O)C3CC3)sc2n1 | 0% | 1% | 0% | 0% | 8% | 0% | 10% | 0% | 0% | 0% |
| O=C(O)C(F)(F)F.O=c1[nH]ccc2nc(N[C@@H]3CCNC3)nc(Nc3ccc4c(c3)S(=O)(=O)CC4)c12 [GSK2181306] | 82% | 59% | 23% | 55% | 52% | 98.5% | 92.1% | 40% | 15% | 0% |
| COc1cccc(CC(=O)N2CCc3cc(-c4cn(C)c5ncnc(N)c45)ccc32)c1 [GSK2608899] | 16% | 0% | 0% | 15% | 27% | 13% | 7% | 9% | 16% | 1% |
| CC(C)c1nc(-c2cccc(NS(=O)(=O)c3c(F)cccc3F)c2)c(-c2ccnc(Nc3ccc(N4CCOCC4)nc3)n2)s1.Cl [GSK1723980] | 47% | 0% | 0% | 2% | 10% | 0% | 14% | 6% | 92.1% | 0% |
| c1ccc(Oc2ccc(Nc3ccnc4cc(-c5ccc(CN6CCCCC6)o5)ccc34)cc2)nc1 [GW567143] | 28% | 0% | 0% | 0% | 0% | 0% | 0% | 0% | 49% | 0% |
| Cc1cccc(Nc2nc(NCCN)ncc2C(N)=O)c1 [GSK1292139] | 59% | 0% | 0% | 14% | 27% | 0% | 18% | 28% | 13% | 0% |
| O=C(Nc1n[nH]c2cc(-c3cccs3)ccc12)C1CC1 [SB-731284] | 11% | 0% | 0% | 0% | 0% | 0% | 17% | 0% | 49% | 0% |
| Cc1cc(-c2c(-c3ccc(F)cc3)ncn2CCCN2CCOCC2)nc(N)n1 [SB-222517] | 17% | 0% | 30% | 0% | 8% | 13% | 25% | 0% | 33% | 0% |
| Cc1cccc(Nc2nc(N[C@H]3CCCC[C@H]3N)ncc2C(N)=O)c1.Cl [GSK986310] | 54% | 0% | 0% | 16% | 33% | 72% | 22% | 26% | 56% | 0% |
| O=C1NC(=O)C(c2ccccc2Cl)=C1Nc1cccc(Cl)c1 [SB-342409] | 0% | 10% | 0% | 43% | 19% | 47% | 21% | 0% | 39% | 0% |
| COc1cccc2c(-c3ccncc3)c(-c3ccc(F)cc3)nn12 [GW468513] | 0% | 0% | 0% | 0% | 13% | 0% | 6% | 5% | 0% | 0% |
| N#CC1(c2cccc(C(=O)Nc3cccc(Oc4ccc5nc(NC(=O)C6CC6)sc5n4)c3)c2)CC1 | 0% | 29% | 26% | 20% | 100% | 2% | 9% | 99.6% | 16% | 0% |
| COC(=O)Nc1nc2cc(Oc3ccc(NC(=O)Nc4cccc(SC)c4)cc3)ccc2[nH]1.Cl [GW697999] | 11% | 18% | 28% | 0% | 12% | 0% | 0% | 0% | 16% | 0% |
| Cl.Cl.NCC(NC(=O)c1cc(-c2cccnc2)c(-c2ccnc3[nH]ccc23)s1)c1ccccc1 (stereo not drawn) [GSK1323434] | 32% | 0% | 0% | 8% | 14% | 0% | 14% | 24% | 30% | 0% |
| CN1CCN(Cc2ccc(NC(=O)Nc3ccc(N(C)c4ccnc(Nc5ccc(CS(C)(=O)=O)cc5)n4)cc3)cc2)CC1.Cl [GW827654] | 28% | 0% | 0% | 9% | 15% | 0% | 95.4% | 28% | 3% | 33% |
| COc1cccc(NC(=O)NCCNc2ccnc(Nc3ccc(F)cc3)n2)c1 [GSK1379879] | 7% | 0% | 0% | 0% | 14% | 0% | 13% | 3% | 0% | 0% |
| COc1cc(Nc2nccc(N3CCC(NC(=O)Nc4ccc5c(c4)OCO5)C3)n2)cc(OC)c1OC (stereo not drawn) [GSK1379766] | 28% | 0% | 0% | 14% | 28% | 0% | 21% | 24% | 4% | 0% |
| CNc1nccc(-c2ccc3c(N)n[nH]c3c2)n1 [GSK2206003] | 24% | 14% | 31% | 33% | 33% | 0% | 10% | 13% | 21% | 10% |
| O=C(Nc1c(F)cccc1F)c1cc(C(=O)c2ccccc2F)c[nH]1 [GSK1326180] | 17% | 2% | 0% | 1% | 8% | 5% | 0% | 0% | 3% | 0% |
| O=C(Nc1n[nH]c2nc(-c3cccc(O)c3)ccc12)C1CC1 [SB-711805] | 0% | 0% | 0% | 0% | 0% | 0% | 0% | 0% | 0% | 0% |
